Assay results: PubChem BioAssay (Tox21)
Where “and” joins values, the source holds several entries; their conditions need not be identical. Equal entries are not always repeated. The source holds several records for some structures; these can differ, active in one and inactive in another. Calls of active or inactive are those of the source. Unless noted, calls come from the whole dose curve; as a rule, active = well fitted curve in the direction sought with a large enough effect in the repeat runs; inconclusive = weak or mixed curves; inactive = no such curve, though single readings can be large; an effect the other way counts as inactive or inconclusive. Starred links: 1 amine or outer side, 2 acyl side, 3 side chain; linkers in the order of their positions; H or OH if unused. Positions of bridges follow the written chain, without caps; N, C: chain ends. Non-standard residues stand in square brackets, D forms with d. Residues, ends and D or L forms follow the SMILES beside them. Chains are numbered I, II in the order given. Actinocin(9to1) = Cc1c2oc3c(C)ccc(C(=O)[*:1])c3nc-2c(C(=O)[*:2])c(N)c1=O; NMeV = CN[C@H](C(=O)O)C(C)C; Sar = CNCC(=O)O

Key:
[1] = qHTS assay to identify small molecule antagonists of the thyroid receptor (TR) signaling pathway - cell viability counter screen (AID 743064); note: nearly all actives have a fitted effect of over 50% in size; note: potency is the fitted concentration of half-maximal effect
Method in brief: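 In rat pituitary GH3.TRE-Luc reporter cells co-exposed to compound and 1 nM T3 for 23.5 h, cytotoxicity was assessed with CellTiter-Fluor in the same wells, read by fluorescence.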

[2] = qHTS assay to identify small molecule antagonists of the thyroid receptor (TR) signaling pathway (AID 743065); note: nearly all actives have a fitted effect of over 55% in size; note: potency is the fitted concentration of half-maximal effect
Method in brief: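 Antagonism measured as loss of luciferase signal in GH3 cells stably carrying a TRE-luciferase reporter, co-treated with compound and T3 (1 nM final) for 23.5 h at 37 C. Viability was read in the same well by CellTiter-Fluor.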

[3] = tested on: thyroid hormone receptor (rat, GH3 cells); assay: qHTS assay to identify small molecule agonists of the thyroid receptor (TR) signaling pathway (AID 743066; calls by dose curve)
[4] = target: Estrogen receptor (Homo sapiens) (UniProt P03372); assay: qHTS assay to identify small molecule antagonists of the estrogen receptor alpha (ER-alpha) signaling pathway (AID 743069; active = well fitted curve in the direction sought with a large enough effect in the signal ratio in the repeat runs, not every such curve was filed as active; inconclusive = weak or mixed curves, or effect the other way; inactive = no such curve, though single readings can be large or run the other way; the % refers to the signal ratio; note: potency is the fitted concentration of half-maximal effect)
Estrogen receptor (Homo sapiens), sequence (P03372 whole entry, looked up): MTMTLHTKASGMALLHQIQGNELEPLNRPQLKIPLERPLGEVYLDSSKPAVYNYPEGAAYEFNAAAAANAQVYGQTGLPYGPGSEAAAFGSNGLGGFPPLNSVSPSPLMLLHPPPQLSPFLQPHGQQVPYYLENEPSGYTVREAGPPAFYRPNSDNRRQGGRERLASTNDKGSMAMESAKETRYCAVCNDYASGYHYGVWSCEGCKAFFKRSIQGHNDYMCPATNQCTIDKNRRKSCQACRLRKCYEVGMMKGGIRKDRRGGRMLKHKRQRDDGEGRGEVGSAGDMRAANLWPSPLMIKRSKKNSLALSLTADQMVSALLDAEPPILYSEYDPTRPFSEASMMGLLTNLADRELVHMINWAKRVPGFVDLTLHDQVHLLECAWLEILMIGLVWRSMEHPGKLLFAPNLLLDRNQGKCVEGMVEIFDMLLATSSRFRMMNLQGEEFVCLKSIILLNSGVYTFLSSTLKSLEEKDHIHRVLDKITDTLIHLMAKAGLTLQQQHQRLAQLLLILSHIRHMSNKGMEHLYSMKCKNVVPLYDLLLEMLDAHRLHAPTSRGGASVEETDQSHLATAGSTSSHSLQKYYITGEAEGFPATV
Method in brief: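 ER-alpha-UAS-bla GripTite HEK293 line; 2% charcoal-stripped FBS overnight; plated, 4 hr 37C/5% CO2; cpd in DMSO + 17beta-estradiol, 18 hr 37C; LiveBLAzer B/G FRET substrate 2 hr RT; fluorescence intensity.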

[5] = qHTS assay to identify small molecule antagonists of the estrogen receptor alpha (ER-alpha) signaling pathway - cell viability counter screen (AID 743074; calls by dose curve;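 note: HEK293 cells carrying ER-alpha-UAS-bla reporter stimulated with 17beta-estradiol; nearly all actives have a fitted effect of over 45% in size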)
[6] = target: Estrogen receptor (Homo sapiens) (UniProt P03372); assay: qHTS assay to identify small molecule agonists of the estrogen receptor alpha (ER-alpha) signaling pathway (AID 743075; calls by dose curve;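 note: HEK293 GripTite cells with ER-alpha and UAS-driven beta-lactamase reporter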; note: potency is the fitted concentration of half-maximal effect)
[7] = target: Estrogen receptor (Homo sapiens) (UniProt P03372); assay: qHTS assay to identify small molecule agonists of the estrogen receptor alpha (ER-alpha) signaling pathway using the BG1 cell line (AID 743079); note: nearly all actives have a fitted effect of over 20% in size; note: potency is the fitted concentration of half-maximal effect
[8] = qHTS assay to identify small molecule antagonists of the estrogen receptor alpha (ER-alpha) signaling pathway using the BG1 cell line (AID 743080; calls by dose curve;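 note: BG1 cells stimulated with 17beta-estradiol alongside compound; nearly all actives have a fitted effect of over 25% in size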; note: potency is the fitted concentration of half-maximal effect)
Method in brief: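 Luciferase inhibition measured with ONE-Glo after 30 min at RT in BG1Luc4E2 cells given test compounds and 17beta-estradiol for 21.5 h at 37 C; CellTiter-Fluor viability read in the same wells beforehand.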

[9] = qHTS assay to identify small molecule antagonists of the estrogen receptor alpha (ER-alpha) signaling pathway using the BG1 cell line - cell viability counter screen (AID 743081);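 note: compound given together with 17beta-estradiol as the ER stimulus; nearly all actives have a fitted effect of over 45% in size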; note: potency is the fitted concentration of half-maximal effect
[10] = target: Aromatase (Homo sapiens) (UniProt P11511); assay: qHTS assay to identify aromatase inhibitors (AID 743083); note: nearly all actives have a fitted effect of over 55% in size; note: potency is the fitted concentration of half-maximal effect
Aromatase (Homo sapiens), sequence (P11511 whole entry, looked up): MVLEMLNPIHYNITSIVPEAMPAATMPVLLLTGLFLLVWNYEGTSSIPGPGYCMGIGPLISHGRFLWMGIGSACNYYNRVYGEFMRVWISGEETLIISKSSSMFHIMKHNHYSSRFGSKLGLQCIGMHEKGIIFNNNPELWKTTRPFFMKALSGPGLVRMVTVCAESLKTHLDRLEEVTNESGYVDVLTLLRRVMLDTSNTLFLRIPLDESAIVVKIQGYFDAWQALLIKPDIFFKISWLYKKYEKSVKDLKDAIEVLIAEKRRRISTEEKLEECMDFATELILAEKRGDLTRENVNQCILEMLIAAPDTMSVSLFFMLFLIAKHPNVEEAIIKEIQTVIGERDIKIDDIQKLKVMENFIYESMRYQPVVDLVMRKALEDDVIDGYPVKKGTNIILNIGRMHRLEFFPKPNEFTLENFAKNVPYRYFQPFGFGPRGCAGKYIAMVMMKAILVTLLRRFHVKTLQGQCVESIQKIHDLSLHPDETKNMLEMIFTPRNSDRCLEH

[11] = qHTS assay to identify aromatase inhibitors - cell viability counter screen (AID 743084);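 note: cells stimulated with testosterone during compound exposure; nearly all actives have a fitted effect of over 55% in size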; note: potency is the fitted concentration of half-maximal effect
[12] = target: Aryl hydrocarbon receptor (Homo sapiens) (UniProt P35869); assay: qHTS assay to identify small molecule that activate the aryl hydrocarbon receptor (AhR) signaling pathway (AID 743085);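 note: HG2L7.5c1 human HepG2 liver cells with stably integrated DRE-driven firefly reporter; series mostly up to about 70 µM; nearly all actives have a fitted effect of over 15% in size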
Aryl hydrocarbon receptor (Homo sapiens), sequence (P35869 whole entry, looked up): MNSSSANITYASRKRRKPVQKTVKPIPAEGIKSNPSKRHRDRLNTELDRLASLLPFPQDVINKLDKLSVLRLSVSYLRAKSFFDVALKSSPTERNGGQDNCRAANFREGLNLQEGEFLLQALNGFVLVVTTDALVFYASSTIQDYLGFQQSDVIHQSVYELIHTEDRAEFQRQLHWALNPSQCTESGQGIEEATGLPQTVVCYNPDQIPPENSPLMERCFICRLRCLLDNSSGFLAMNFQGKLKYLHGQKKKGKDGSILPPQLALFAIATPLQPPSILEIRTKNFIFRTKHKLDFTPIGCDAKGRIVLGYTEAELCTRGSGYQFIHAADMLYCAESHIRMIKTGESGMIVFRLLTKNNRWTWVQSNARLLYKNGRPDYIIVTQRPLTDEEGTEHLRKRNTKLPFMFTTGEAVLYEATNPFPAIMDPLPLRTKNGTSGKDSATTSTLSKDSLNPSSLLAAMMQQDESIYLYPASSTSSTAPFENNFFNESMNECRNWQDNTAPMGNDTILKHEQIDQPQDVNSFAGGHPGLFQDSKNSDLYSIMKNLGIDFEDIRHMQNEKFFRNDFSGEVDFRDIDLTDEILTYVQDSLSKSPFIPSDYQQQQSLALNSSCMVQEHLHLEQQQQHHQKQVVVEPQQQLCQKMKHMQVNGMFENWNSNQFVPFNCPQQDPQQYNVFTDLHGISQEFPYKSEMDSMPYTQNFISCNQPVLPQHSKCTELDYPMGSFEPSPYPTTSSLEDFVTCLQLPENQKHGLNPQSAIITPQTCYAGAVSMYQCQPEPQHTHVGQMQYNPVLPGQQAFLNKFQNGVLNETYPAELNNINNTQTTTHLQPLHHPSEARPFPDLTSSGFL
Method in brief: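 AhR agonist activity is inferred from enhanced light output of a DRE-controlled firefly luciferase reporter in HepG2 cells, measured with ONE-Glo following 24 h treatment at 37C.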

[13] = qHTS assay to identify small molecule that activate the aryl hydrocarbon receptor (AhR) signaling pathway - cell viability counter screen (AID 743086); note: nearly all actives have a fitted effect of over 45% in size; note: potency is the fitted concentration of half-maximal effect
Method in brief: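 Cytotoxicity counter screen: CellTiter-Fluor signal (30 min, 37 C) in 4000 HepG2 cells/well carrying the DRE-luciferase reporter, following 24 h compound exposure at 37 C.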

[14] = target: Peroxisome proliferator-activated receptor gamma (Homo sapiens) (UniProt P37231); assay: qHTS assay to identify small molecule antagonists of the peroxisome proliferator-activated receptor gamma (PPARg) signaling pathway (AID 743191; calls by dose curve; note: series mostly up to about 63 µM; nearly all actives have a fitted effect of over 30% in size)
Peroxisome proliferator-activated receptor gamma (Homo sapiens), sequence (P37231 whole entry, looked up): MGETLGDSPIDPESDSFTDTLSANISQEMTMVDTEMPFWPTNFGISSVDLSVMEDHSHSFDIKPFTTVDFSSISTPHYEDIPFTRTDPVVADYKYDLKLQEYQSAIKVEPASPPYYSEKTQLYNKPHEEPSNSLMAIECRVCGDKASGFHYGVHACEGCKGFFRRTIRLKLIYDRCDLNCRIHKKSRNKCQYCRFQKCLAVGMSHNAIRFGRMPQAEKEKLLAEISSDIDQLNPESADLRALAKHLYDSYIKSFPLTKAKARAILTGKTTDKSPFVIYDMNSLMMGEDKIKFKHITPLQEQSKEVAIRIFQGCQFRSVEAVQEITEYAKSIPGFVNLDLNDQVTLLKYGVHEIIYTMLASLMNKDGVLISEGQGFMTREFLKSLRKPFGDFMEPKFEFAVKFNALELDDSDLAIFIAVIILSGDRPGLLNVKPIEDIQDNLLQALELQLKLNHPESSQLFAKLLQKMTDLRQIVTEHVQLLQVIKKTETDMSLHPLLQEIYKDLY
Method in brief: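 Beta-lactamase reporter under UAS control in HEK293H PPARg-bla cells; compound treatment 17 h at 37C. Read-out: fluorescence intensity after 1 h room-temperature incubation with LiveBLAzer B/G FRET substrate.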

[15] = qHTS assay to identify small molecule antagonists of the peroxisome proliferator-activated receptor gamma (PPARg) signaling pathway - cell viability counter screen (AID 743194); note: nearly all actives have a fitted effect of over 55% in size
Method in brief: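 Viability was measured as CellTiter-Glo luminescence in GeneBLAzer PPARg UAS-bla HEK293H cells. These cells had been exposed 17 h at 37 C to compounds together with rosiglitazone at 50 nM final, with the beta-lactamase readout taken in the same wells.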

[16] = qHTS assay for small molecule agonists of the antioxidant response element (ARE) signaling pathway (AID 743202; active = well fitted activation curve with a large enough effect in the signal ratio in the repeat runs, not every such curve was filed as active; inconclusive = weak or mixed curves, or effect the other way; inactive = no such curve, though single readings can be large or run the other way; the % refers to the signal ratio)
Method in brief: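 Quantitative high-throughput format in HepG2 cells bearing an integrated ARE-beta-lactamase reporter. Compound exposure lasted 16 h at 37 C, and fluorescence was read 2 h after adding LiveBLAzer B/G substrate at room temperature.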

[17] = qHTS assay for small molecule agonists of the antioxidant response element (ARE) signaling pathway - cell viability counter screen (AID 743203; calls by dose curve; note: nearly all actives have a fitted effect of over 55% in size; note: potency is the fitted concentration of half-maximal effect)
Method in brief: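 Following 16 hrs of compound treatment at 37C, HepG2 cells with an ARE-controlled beta-lactamase gene were lysed with CellTiter-Glo. Luminescence was read after 30 min at room temperature.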

[18] = qHTS assay for small molecule activators of the heat shock response signaling pathway - cell viability counter screen (AID 743209); note: nearly all actives have a fitted effect of over 50% in size; note: potency is the fitted concentration of half-maximal effect
Method in brief: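 Readout: CellTiter-Glo luminescence, 30 min at room temperature. System: HSE-bla HeLa cells, 1500/well, plated overnight. Treatment: compounds in DMSO, 5 h at 37 C.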

[19] = qHTS assay for small molecule activators of the heat shock response signaling pathway (AID 743210; active = well fitted activation curve with a large enough effect in the signal ratio in the repeat runs, with a control signal flat, not every such curve was filed as active; inconclusive = weak or mixed curves; the % refers to the signal ratio;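 note: HeLa cells with beta-lactamase reporter driven by heat shock elements; series mostly up to about 63 µM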)
Method in brief: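 HeLa HSE-bla cells, overnight plating; cpd in DMSO 5 h, 37 C; LiveBLAzer B/G FRET substrate 2.5 h RT; fluorescence intensity read.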

[20] = target: Peroxisome proliferator-activated receptor gamma (Homo sapiens) (UniProt P37231); assay: qHTS assay to identify small molecule agonists of the peroxisome proliferator-activated receptor gamma (PPARg) signaling pathway (AID 743094; active = well fitted activation curve with a large enough effect in the signal ratio in the repeat runs, not every such curve was filed as active; inconclusive = weak or mixed curves, or effect the other way; inactive = no such curve, though single readings can be large or run the other way; the % refers to the signal ratio)
Method in brief: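 Compounds dissolved in DMSO were added to PPARg UAS-bla HEK293H cells for 17 h at 37C, and reporter expression was quantified by fluorescence intensity after 1 h with LiveBLAzer B/G FRET substrate.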

Measured: Potency

CC1COC(=O)O1 (stereo not drawn)
not listed: [20]
inactive: all other assays above

CCOc1ccccc1C(N)=O
not listed: [15]
inactive: all other assays above

CCCNC(C)C(=O)Nc1ccccc1C (stereo not drawn)
inactive: all assays above

CC(=O)OCCOCCOCCOC(C)=O
not listed: [20]
inactive: all other assays above

CCN1CCCC1CNC(=O)c1cc(S(=O)(=O)CC)c(N)cc1OC (stereo not drawn)
not listed: [5] | [9] | [16]
inactive: all other assays above

CCCCC/C=C/CC1CC(=O)OC1=O (stereo not drawn)
not listed: [14] | [16] | [17] | [20]
inactive: all other assays above

C=CC(=O)OCCCCCCCC
inactive: all assays above

Clc1ccc2c(c1)C(N1CCNCC1)=Nc1ccccc1O2
inactive and 17.2 µM (active): [10]
54.5 µM (active) and inactive: [17]
active: [1] 30.6 µM | [2] 29.8 µM and 30.6 µM | [8] 11.9 µM
inactive and 54.5 µM (active): [9]
not listed: [15] | [16] | [19] | [20]
inactive: all other assays above

CC(C)CCCCCCc1ccc(O)cc1
inactive and 43.3 µM (active): [8]
active: [1] 17.5 µM and 24.3 µM | [2] 22.1 µM and 21.7 µM | [6] 2.39 µM [inconclusive] and 1.25 µM [inconclusive] and 17.4 µM [inconclusive] | [7] 1.88 µM and 878 nM and 2.17 µM | [10] 34.4 µM | [18] 39.6 µM and 54.9 µM
inactive and 31.2 µM (active): [11]
not listed: [14] | [15] | [16] | [19]
inactive: all other assays above

CCN(CC)C(=O)Nc1ccc(OCC(O)CNC(C)(C)C)c(C(C)=O)c1 (stereo not drawn)
not listed: [16]
inactive: all other assays above

Cc1c2oc3c(C)ccc(C(=O)N[C@@H]4C(=O)N[C@H](C(C)C)C(=O)N5CCC[C@H]5C(=O)N(C)CC(=O)N(C)[C@@H](C(C)C)C(=O)O[C@@H]4C)c3nc-2c(C(=O)N[C@@H]2C(=O)N[C@H](C(C)C)C(=O)N3CCC[C@H]3C(=O)N(C)CC(=O)N(C)[C@@H](C(C)C)C(=O)O[C@@H]2C)c(N)c1=O (I: T[dV]P[Sar][NMeV] / II: T[dV]P[Sar][NMeV]; ester I:1-I:C, II:1-II:C; linker I:N-II:N via Actinocin(9to1))
active: [1] 6 nM and 0.9 nM | [2] 4.2 nM | [4] 53.5 nM [inconclusive] and 13.4 nM [inconclusive] | [8] 84.1 nM and 10.6 nM | [9] 15 µM and 13.3 µM | [10] 94.4 nM and 1.7 nM | [11] 7.48 µM | [13] 18.8 nM and 14.9 µM
inactive: [3] | [6] | [12] | [19]
